mHTT CaM bind = disrupts binding of mutant huntingtin to calmodulin. AID 1671202. actives 3.6% (n = 190,000). inhibition, % at 15 µM. AlphaScreen His-mHTT/GST-CaM binding, luminescence;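 also: 0% = both proteins with DMSO and 100% = one protein alone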
Pf apPOL block = Pf-apPOL DNA polymerase inhibition; Recombinant Pf-apPOL, molecular beacon fluorescence, 1.5 h; actives 0.25% (n = 210,000); AID 1794808; inhibition, % at 10 µM
Active calls of the source: *; nt = not tested or not shown; ! = a repeat was not active. The list is not random: actives were taken first. Their share in the collection is about 3.5%. Rule as the data show it: active = inhibition above about 50%; inactive = the rest.

SMILES	mHTT CaM bind	Pf apPOL block
Cc1c(-c2noc(C3CCCCC3)n2)nnn1-c1ccccc1	-21	-1
Cn1nc(C(=O)NCc2ccc3c(c2)OCO3)c2c1CCN(C(=O)c1ccc(F)cc1)C2	51*	-14
Cc1cc(C)c(O)c(N=C/C=C/c2cccc([N+](=O)[O-])c2)c1	28	-4
COc1ccc(C=NNC(=S)NC2CC(C)CC(C)(C)C2)cc1OCc1ccccc1 (centres undefined)	nt	-1
COc1cc(C(CCN2CCOCC2)c2c(OC)cc(OC)c3c(-c4ccccc4)cc(=O)oc23)cc(OC)c1OC (centres undefined)	75*	-22
CCN(CC)CCC(c1ccc(N(C)C)cc1)c1c(OC)cc(OC)c2c(-c3ccccc3)cc(=O)oc12 (centres undefined)	100*	-6
CC1(C)SC(c2ccccc2)NC1C(=O)O (centres undefined)	nt	-4
CCOc1ccc(S(=O)(=O)N(C(=O)c2ccncc2)c2ccc3oc4c(c3c2)CCCC4)cc1	30	-4
O=C(COc1ccc(Cl)cc1Cl)Nc1nnc(Cc2ccc3c(c2)OCO3)o1	92*	-207
CCOC(=O)C1=C(C)NC2=C(C(=O)c3ccccc32)C1c1ccc([N+](=O)[O-])cc1 (centres undefined)	nt	-8
COc1ccc(C(=O)Nc2nc3n(n2)C(c2ccccc2)C=C(c2ccc(Cl)cc2)N3)cc1 (centres undefined)	62*	0
COc1cccc(CN2CCC(C(=O)NCCCN3CCOCC3)CC2)c1O	3	-4
O=C(c1ccccc1)c1ccc(OCCCn2cnc3ccccc3c2=O)cc1	4	-1
CN1CC=C2C(C#N)=C(N)C(C#N)(C#N)C(c3ccccc3)C2C1 (centres undefined)	4	0
COc1ccc(-c2ccccc2)cc1NCc1cc(OC)c(O)c([N+](=O)[O-])c1	66*	3
CCN1CCCn2nc(C3CCN(S(=O)(=O)c4ccc(F)cc4)CC3)cc2C1=O	2	0
O=c1[nH]c(=O)n(-c2ccccc2F)c(O)c1C=C1C=Nc2ccc(Br)cc21	100*	5
CC(=O)c1cccc(Nc2nc(-c3ccccc3)cs2)c1	22	-3
O=C(CS(=O)(=O)Cc1ccccc1)Nc1nc(-c2cc3ccccc3o2)cs1	1	-6
c1ccc(Nc2nc(N3CCCC3)nc(N3CCNCC3)n2)cc1	10	-11
COc1cc(/C=C2/SC(=N)NC2=O)ccc1OCc1ccccc1F	60*	-2
Cc1cc2c(c(C)c1Cl)[C@H](c1ccc3c(c1)OCO3)C[C@@H](c1ccccc1)O2	10	-7
CCOc1cccc(C(=O)Nc2ccc(Br)cc2)c1	-2	-5
O=C1c2ccccc2C(=O)c2c1ccc(C(=O)N1CCN(c3ccccn3)CC1)c2NCCO	78*	-2
CC(=O)N1CCc2cc(Br)cc(S(=O)(=O)NCCc3cccc(C)c3)c21	55*	-7
SMILES	mHTT CaM bind	Pf apPOL block
CN1c2cc(F)ccc2C(=O)NC12CCN(C(=O)Nc1ccc3c(c1)OCO3)CC2	5	-4
Cc1cc(NS(=O)(=O)c2cc(C(=O)O)ccc2F)n[nH]1	78*	-9
O=C(NCc1ccc(Cl)cc1)c1cccn2c(=O)c3cc(Cl)ccc3nc12	5	-2
CN(CC(=O)N1CCCC1)S(=O)(=O)c1ccc(Cl)cc1	-4	51*
O=C1NC2(CCN(Cc3ccccc3F)CC2)N=C1c1ccc(Br)cc1	-1	3
O=C(CSc1nccn1-c1ccc([N+](=O)[O-])cc1)Nc1nc2ccccc2s1	14	8
O=C1c2ccccc2C(=O)c2c1ccc(C(=O)N1CCC3(CC1)OCCO3)c2NCCO	41	1
O=C(c1ccc(Cl)cc1)N1CCCC2(CC(c3ccccc3)=CO2)C1 (centres undefined)	91*	-8
COc1cc(/C=C2\C(=O)ON=C2C)cc(Br)c1OC	24	4
CCn1cnc2ccc(-c3noc(Cc4ccccc4Cl)n3)cc21	7	-1
O=S(=O)(c1cccs1)n1cnc2ccccc21	-2	-13
Cc1cc([N+](=O)[O-])c(C)cc1-c1ccc(/C=C/c2cc(C(F)(F)F)[nH]c(=O)n2)o1	95*!	-2
CC1CCN(Cc2csc(N3CCN(C(=O)c4ccncc4)CC3)n2)CC1	1	3
O=C1OC(c2cccc(I)c2)=N/C1=C\C=C\c1ccccc1	5	2
O=C(NC12CC3CC(CC(C3)C1)C2)c1ccc(F)cc1	2	-6
COc1ccc(N2C(=O)NC(=O)/C(=C\c3cc(Br)c(O)c([N+](=O)[O-])c3)C2=O)cc1	9	-3
O=C1OC(c2cc([N+](=O)[O-])ccc2Cl)=N/C1=C\c1cc(Br)cs1	1	-8
Cc1cc(C(=O)O[C@H]2[C@H](Cc3ccccc3)NS(=O)(=O)[C@H]3C[C@@H]4C=C[C@]23O4)ccc1[N+](=O)[O-]	17	-8
COCCN1COc2ccc3c(=O)c(Oc4ccc(OC)cc4)c(C(F)(F)F)oc3c2C1	18	-4
CN1C(=O)CC(C(=O)O)SC1=Nc1ccc(OC(F)(F)Cl)cc1 (centres undefined)	1	-3
COC(OC)C12c3ccccc3C(c3ccccc31)C1C(=O)N(Cc3ccco3)C(=O)C12 (centres undefined)	2	-3
Cc1nc2c(C(=O)O)c[nH]n2c(=O)c1Cc1ccc(Cl)cc1	-4	35
O=C(NCCC1=CCCCC1)c1ccc2c(c1)NC(=O)C1CCCCN21 (centres undefined)	-4	-6
CCCC1=NN(C(=O)c2cccc(Cl)c2)C(O)(C(F)(F)F)C1 (centres undefined)	-8	-16
Cc1c(Cc2ccccc2)sc(N)c1C(N)=O	75*	-6
SMILES	mHTT CaM bind	Pf apPOL block
Cn1c(=O)c2c(ncn2CCC#N)n(C)c1=O	-3	nt
Nc1ccc(Oc2ccc3c(c2)C(=O)N(c2ccccc2F)C3=O)cc1	32	-2
CC(O)c1nc2ccccc2n1Cc1ccccc1 (centres undefined)	6	-10
COc1cccc(C2CC(c3ccc(C)cc3)Nc3ncnn32)c1OC (centres undefined)	14	-6
Fc1cccc2c1NC(c1ccc(Cl)cc1)C1CC=CC21 (centres undefined)	59*	2
Cc1c(Cl)cccc1NC(=O)N1CC(C)Oc2ccccc21 (centres undefined)	-5	-18
COc1ccccc1-n1cc(-c2ccccc2)nc1SCC(=O)Nc1ccc(F)cc1	57*	1
Nc1cccc2ccc(-c3cnc4ccccc4c3)nc12	57*	-1
Cc1cc(O)cc2c1C(=O)C(=Cc1ccc(Br)cc1)O2	-2	4
COC(=O)C(C#N)=C(C#N)c1ccc(Br)o1	nt	76*
CCCCC(=O)Nc1c2c(nn1-c1ccccc1C)CS(=O)(=O)C2	3	72*
CC(C)C1C(=O)N(Cc2cn(Cc3ccco3)nn2)CCS(=O)(=O)N1Cc1ccc(-c2ccc(Cl)c(Cl)c2)cc1 (centres undefined)	83*	-10

Bioassay records as filed in PubChem BioAssay.
